This is part of a sample that, as a whole, favours compounds with a hit. Of some 83,000 tested, about 20% had one in any assay.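 Note: values are percent growth. 100 is the growth of untreated cells, values between 100 and 0 indicate rising inhibition; between -100 and 0 indicates cell death.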 Calls of active or inactive are those of the source. How the source made its calls: active means growth percent below 10; inactive means the rest.
tested on: MDA-MB-468 breast; test: NCI-60 one-dose screen, 48 h (100 = growth as untreated, 0 = no growth, -100 = all killed); conditions: 10 µM unless noted

Structure (SMILES) | growth
CC(=O)OC1CCC2C3CCC4=C/C(=N/OC(=O)c5ccc(N(CCCl)CCCl)cc5)CCC4(C)C3CC(C)C12 (centres undefined) | 67.2% (inactive)
Cc1ccc(S(=O)(=O)F)cc1C(=O)O | 92.5% (inactive)
COc1cc([N+](=O)[O-])c2ncccc2c1[N+](=O)[O-] | 0.105% (active)
O=C1NC(=O)C(=Cc2ccc(OCCCCC3CCCCC3)c(Cl)c2)C(=O)N1 | 101% (inactive)

From PubChem BioAssay (NCI)
